Consider 40 sequences from the supplement of paper PMC6555819.

One experiment relates to RARa homodimer (NR concentration 270 nM). In words: PBM binding z-score (relative to random genomic background probes); higher = stronger binding; sequences stand for … in GC…GCGATTGACAGCGTAGAATGAAGG
A digest of the protocol:
(§1)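 Custom Agilent 4×180K protein-binding microarrays carried double-stranded probes. Their 34-nt variable regions held direct-repeat seeds, single-nucleotide variants, half-site ablations and random human genomic background sequences. Arrays were incubated 1 h with ligand-free nuclear receptor dimers in PBS pH 7.4, 2% milk, 0.02% Triton X-100, 1 mM DTT, 0.2 mg/mL BSA and 0.4 mg/ml salmon testes DNA. Antibodies against each partner (one per run) detected binding, and scanned fluorescence was regression-normalized. Binding z-scores use random background probes as reference.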
As for ACAGACAGGTGATGAAGGTAACTCCGGCTATCAT, the PBM binding z-score is 0.0561.
As for GCGACTGGGGCAAAGCAGGTGACCATAAGGTTGG, the PBM binding z-score is -0.538.
For the sequence GCTATTAGTTGAAAGGGCAAACGAATGATTCTCG, the PBM binding z-score amounted to 1.28.
In turn, AGAATGAGGTTATTAAGATCAGGCAATTGCGGTC yielded a PBM binding z-score of 0.167.
The same measure, in the same setting: with ATCTCTAGGTAAAAGTTCCGTGAATCCCGAGGAT the figure was 0.505; with GCTTGCAGATCAAGGTTAAGAAAGACTAAGCTAA, -0.293; with ACTAGCAGGCCAAGGGTCACTCCAGATTAGTCCG, 0.278.
Still for that read-out and setting: next, ATCGGAAGGTCGAAGGTGAGTATACCCACCCGAA: -0.118; CCGACTGGGGCAAAGGTTACCATCCTCAGTACGA: -0.46.
On the same count and under the same terms, with CCTACTGGGCAAAGGTCATTGATCAGTCAAAGCA the figure was 1.65; with ATCTCTAGGTAAAGATAGTACAGTGAATGCAAAT, 1.54.
The sequence CATACAGGGTCAGCTAGGCCAGAGCAGGGACGGC gave a PBM binding z-score of 0.253.
The same measure, in the same setting: next, ATCTATAGGTAAAAGTTCAGTGAATCCCGAGGAT: 1.06; ATCGAAAGGTCGAGGTGAGTCTAGAGAAAGGGAA: 0.714; TCTCGTAGATCAATAGAGGTTAAGAAAGTGCGCT: 0.0805.
Same read-out and setting: next, GCGACTGGGGCAAAGCAGGTTTCCATAAGGTTGG: -0.557; ACATGTAGGTTATCGGGTCATTCAGTTTGCGCAT: 2.25; CCGAGTAGGTTACGGGGCATTCAGGCAACGGTGA: -0.584.
On the same count and under the same terms, with GTGCCAAGGTGAATAGGTCGTTGATGAGTAGGCG the figure was 0.262.
On to GATACAGGGCCAAGGCCAGAGTACGCGTATTGAT, for which the PBM binding z-score was -0.587.
Still for that read-out and setting: with CCTACTGGGCCATCAGGGCATTGATATCAACGTT the figure was -0.828; with ATCTCTAGGTAACCAAGTTAAGTGAATGCCGAAC, 1.13; with ACTAGCAGGCCATGGGTCACTCAAGATTAGTCCG, -0.392.
Still for that read-out and setting: with CGTCAAAGTTCAAGGTAACGAAACAGAAAGCAGC the figure was 1.57; with TTACCAAGGTGAAGGTTGTTGATCCCTCTGTAGA, -0.403; with TCTAGTTGGTCACGGAGGTCTCACACGACGGGTA, -0.249.
On the same count and under the same terms, with CGTCCAAGGTCAGCAGGTCAGTGAAAGCGACGTG the figure was 0.465; with CCTGCTATGTCAATGGTCAGCTAAAGCAGCTCGC, -0.762; with CCGACTGGGGCAAAGGTTACCATTCTCAGTACGA, -0.539.
Regarding CGTCCAAGGTCAGCGAGGTCAGTGAATGCCGAGT, the PBM binding z-score came out at 1.25.
The same measure, in the same setting: next, AGTCAAAGTTCACTAGCTAACGTAAGATTCAGCT: 0.935; TCAATTAGTTGAAGGGCAACCGACGAGTCCGTTT: -0.199.
Same read-out and setting: with TCTCGGAGGACACGAAAGGTTAGAGCTCGACATC the figure was 0.215.
Still for that read-out and setting: next, TGAATGAGGTTATAAGATCAGGGAGCGTTGCAAA: -0.286; TCTGCTAGGTCAACGAAGGTCAGCTAATCTGCTA: 0.797; TCTTGTAGATCAACAGGAGGCTAAGAAAGATCGA: -0.265.
Sequence CTCGAAAGGTCGGGTGAGGTGAGTATACGGATAA had a PBM binding z-score of 0.691.
Same read-out and setting: next, TAGCATAGGTCATTCAGGGGCCAGTATAGAAAGC: 1.25; ATGCCAAGGTGATCGTGAGGTCGTTGATACTAAC: -0.38; GAATATAGGTAATACAAGGTGAAAGTCCGATTGT: 1.55.

In a further experiment the test system is RARb:RXRa (NR concentration 270 nM, RXRa partner concentration 90 nM). The experiment is described as above. In outline: as §1
Regarding ACAGACAGGTGATGAAGGTAACTCCGGCTATCAT, the PBM binding z-score worked out at 0.429.
The same measure, in the same setting: with GCGACTGGGGCAAAGCAGGTGACCATAAGGTTGG the figure was 0.913; with GCTATTAGTTGAAAGGGCAAACGAATGATTCTCG, 2.04.
Consider AGAATGAGGTTATTAAGATCAGGCAATTGCGGTC, for which the PBM binding z-score was 1.33.
With ATCTCTAGGTAAAAGTTCCGTGAATCCCGAGGAT, the PBM binding z-score stood at 0.237.
On the same count and under the same terms, with GCTTGCAGATCAAGGTTAAGAAAGACTAAGCTAA the figure was 0.686.
On the same count and under the same terms, with ACTAGCAGGCCAAGGGTCACTCCAGATTAGTCCG the figure was 3.42; with ATCGGAAGGTCGAAGGTGAGTATACCCACCCGAA, 2.55.
On the same count and under the same terms, next, CCGACTGGGGCAAAGGTTACCATCCTCAGTACGA: 2.39; CCTACTGGGCAAAGGTCATTGATCAGTCAAAGCA: 4.49.
For ATCTCTAGGTAAAGATAGTACAGTGAATGCAAAT, the PBM binding z-score is 0.0238.
Still for that read-out and setting: next, CATACAGGGTCAGCTAGGCCAGAGCAGGGACGGC: 4.15; ATCTATAGGTAAAAGTTCAGTGAATCCCGAGGAT: 2.29; ATCGAAAGGTCGAGGTGAGTCTAGAGAAAGGGAA: 4.31.
Still for that read-out and setting: next, TCTCGTAGATCAATAGAGGTTAAGAAAGTGCGCT: 0.751.
Still for that read-out and setting: next, GCGACTGGGGCAAAGCAGGTTTCCATAAGGTTGG: 0.376; ACATGTAGGTTATCGGGTCATTCAGTTTGCGCAT: 2.61; CCGAGTAGGTTACGGGGCATTCAGGCAACGGTGA: 1.5.
In turn, GTGCCAAGGTGAATAGGTCGTTGATGAGTAGGCG registered a PBM binding z-score of 2.09.
Still for that read-out and setting: next, GATACAGGGCCAAGGCCAGAGTACGCGTATTGAT: 0.946; CCTACTGGGCCATCAGGGCATTGATATCAACGTT: 0.358; ATCTCTAGGTAACCAAGTTAAGTGAATGCCGAAC: 0.317.
On the same count and under the same terms, next, ACTAGCAGGCCATGGGTCACTCAAGATTAGTCCG: 1.94; CGTCAAAGTTCAAGGTAACGAAACAGAAAGCAGC: 5.11.
Sequence TTACCAAGGTGAAGGTTGTTGATCCCTCTGTAGA gave a PBM binding z-score of 1.58.
On the same count and under the same terms, next, TCTAGTTGGTCACGGAGGTCTCACACGACGGGTA: 1.91.
The sequence CGTCCAAGGTCAGCAGGTCAGTGAAAGCGACGTG registered a PBM binding z-score of 5.34.
Still for that read-out and setting: next, CCTGCTATGTCAATGGTCAGCTAAAGCAGCTCGC: 0.77; CCGACTGGGGCAAAGGTTACCATTCTCAGTACGA: 2.39.
Same read-out and setting: with CGTCCAAGGTCAGCGAGGTCAGTGAATGCCGAGT the figure was 5.45.
Still for that read-out and setting: next, AGTCAAAGTTCACTAGCTAACGTAAGATTCAGCT: 4.56.
TCAATTAGTTGAAGGGCAACCGACGAGTCCGTTT yielded a PBM binding z-score of 1.54.
Same read-out and setting: next, TCTCGGAGGACACGAAAGGTTAGAGCTCGACATC: 2.48; TGAATGAGGTTATAAGATCAGGGAGCGTTGCAAA: 1.03.
On the same count and under the same terms, next, TCTGCTAGGTCAACGAAGGTCAGCTAATCTGCTA: 4.95; TCTTGTAGATCAACAGGAGGCTAAGAAAGATCGA: -0.249.
On the same count and under the same terms, next, CTCGAAAGGTCGGGTGAGGTGAGTATACGGATAA: 3.52; TAGCATAGGTCATTCAGGGGCCAGTATAGAAAGC: 4.4; ATGCCAAGGTGATCGTGAGGTCGTTGATACTAAC: 1.32.
GAATATAGGTAATACAAGGTGAAAGTCCGATTGT: the PBM binding z-score came to 0.909.
